Results from PubChem BioAssay (NCI).
About 79,000 compounds went through this panel and 15% of them were active in at least one assay; those are over-represented in the sample as a whole. Values without a mark were called inactive. No stated cut-off is given here; in the data, active means growth inhibition above about 70%; inactive means the rest. Where a SMILES comes first, the peptide text is derived from it. [ ]: non-standard residue; d: D form. The star is where a group is joined. ξ: configuration not given here. ξL = CC(C)CC(N)C(=O)O; ClAc = O=C(CCl)*

Assay: NCI Yeast Anticancer Drug Screen. Data for the rad50 strain (AID 155);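 further: 0% = growth of vehicle-only cultures of the same strain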
Settings: S. cerevisiae rad50 strain growth inhibition; at 50.0 µM; hits give high values
Method in brief: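 DNA repair mutant yeast, compound exposure, growth read-out; inhibition is taken relative to vehicle.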
Work on `O=C(O)/C=C/C(=O)Nc1cc(Cl)ccc1Cl` yielded a growth inhibition of 9.6%. With `Cc1ccc(/C=N/N2C(=O)c3ccccc3C2=O)cc1` the growth inhibition was -28.9%. `CCN(CC#N)c1ccc(Nc2cc(Cl)ccc2Cl)cc1` showed a growth inhibition of 8.75%. `CN(C)c1ccc(P(c2ccc(N(C)C)cc2)c2ccc(N(C)C)cc2)cc1` gave a growth inhibition of -17.2%. Work on `O=CNC(Cc1ccc(O)cc1)C(=O)O` (stereo unspecified) yielded a growth inhibition of 4.1%. `CC(C)CC(NC(=O)CCl)C(=O)NCC(=O)O` (stereo unspecified) (ClAc-[ξL]-Gly-OH) gave a growth inhibition of 8.05%. `CCCCCCCCCCCCOc1ccccc1C=O` gave a growth inhibition of 1.5%. With `CCOC(=O)c1c(C)nc(C)c(C(=O)OCC)c1-c1cccc([N+](=O)[O-])c1` the growth inhibition was 29.1%. With `CCOc1ccc(NC(=O)C2CCC(C)(C(=O)O)C2(C)C)cc1` (stereo unspecified) the growth inhibition was -3.45%. With `Nc1n[nH]c(=S)n1-c1ccc(Cl)cc1` the growth inhibition was -14.3%. Compound `N#C/C(=C1C=C/C(=N/O)C(Br)=C/1)c1ccccc1` has a growth inhibition of 50.1%. With `COc1cc(/C=N\NC(=O)OC(C)(C)C)cc(OC)c1OC` the growth inhibition was 6.25%. With `CCOC(=O)C(C#N)N=Nc1ccccc1` (stereo unspecified) the growth inhibition was 10.2%. `CN(C)c1ccc(C2=C([O-])C(=C3C=CC(=[N+](C)C)C=C3)C2=O)cc1` gave a growth inhibition of -10.4%. `CC(=O)NCc1cc(CNC(C)=O)c(C)cc1C` gave a growth inhibition of -17.5%. `O=C(N/N=C/c1ccc2c(c1)CCC2)c1cc2ccccc2cc1O` showed a growth inhibition of 2.55%. Compound `O=C(CN1C(=O)c2ccccc2C1=O)c1ccc(Br)cc1` has a growth inhibition of 14.2%. For `CN(Cc1ccccc1)Cc1ccccc1`, the growth inhibition was 8.4%. Work on `COc1cc(/C=N\Nc2ccccc2[N+](=O)[O-])cc(OC)c1OC` yielded a growth inhibition of -11.4%. With `CCCCN1CCNCC1` the growth inhibition was 10.1%. `S=C(S)N1CCC(CCCC2CCN(C(=S)S)CC2)CC1` gave a growth inhibition of -9.1%. For `O=C(O)c1ccccc1Oc1ccccc1C(=O)O`, the growth inhibition was -8.75%. `CSc1sc2cc([N+](=O)[O-])ccc2[n+]1C` showed a growth inhibition of -0.4%. With `CCn1c2[n+](c3ccccc31)CCC2` the growth inhibition was -28.6%. Compound `Oc1cc(Br)ccc1C=Nc1ccc(N2CCCCC2)cc1` has a growth inhibition of 25.4%. `O=S(=O)(O)c1ccc(-c2ccccc2)cc1` showed a growth inhibition of -0.4%. `O=C1NC(=O)C(c2ccccc2)(C2CCC2)N1` (stereo unspecified) showed a growth inhibition of -6.95%. Work on `CCN(CC)c1ccc(N=Cc2ccccc2S(=O)(=O)O)cc1` yielded a growth inhibition of 0.9%. In the case of `N#CCC(=O)OCCCCOC(=O)CC#N`, the growth inhibition is reported as -8.3%. `CCCCCCCCCCCC(O)CCCCC` (stereo unspecified) showed a growth inhibition of -15%. `c1cc[n+](CCNCC[n+]2ccccc2)cc1` gave a growth inhibition of 8.55%. Work on `COC(=O)c1nc(Br)cnc1N` yielded a growth inhibition of 8.05%. `O=[N+]([O-])c1ccc2nc3c4ccccc4c4ccccc4c3nc2c1` showed a growth inhibition of 53.1%. In the case of `COc1cc(-c2cc(=O)c3c(O)cc(O)cc3o2)cc(OC)c1OC`, the growth inhibition is reported as -8.15%. For `Cc1cccc(-c2nc3cc(Cl)ccc3c(=O)o2)c1`, the growth inhibition was -10.8%. With `CC12CC3CC(C(Cl)C(=O)O)(C1)CC(C(Cl)C(=O)O)(C3)C2` (stereo unspecified) the growth inhibition was 52.1%. `CC12CC3(C)CC(C)(C1)CC(C(Cl)C(=O)O)(C2)C3` (stereo unspecified) gave a growth inhibition of 50.7%. Work on `CC(C)N(C)c1ccc(N=Nc2cc(Cl)ccc2Cl)cc1` yielded a growth inhibition of -27.6%.

Assay: NCI Yeast Anticancer Drug Screen. Data for the mec2-1 strain (AID 157)
Settings: S. cerevisiae mec2-1 strain, at 50.0 µM, hits give high values
Method in brief: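 Compounds were applied to mec2-1 yeast cells. Their growth was then compared with that of vehicle-treated cultures to give growth inhibition.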
`O=C(O)/C=C/C(=O)Nc1cc(Cl)ccc1Cl` showed a growth inhibition of 12.1%. In the case of `Cc1ccc(/C=N/N2C(=O)c3ccccc3C2=O)cc1`, the growth inhibition is reported as -43.1%. Compound `CCN(CC#N)c1ccc(Nc2cc(Cl)ccc2Cl)cc1` has a growth inhibition of -22.1%. Work on `CN(C)c1ccc(P(c2ccc(N(C)C)cc2)c2ccc(N(C)C)cc2)cc1` yielded a growth inhibition of -15.3%. Compound `O=CNC(Cc1ccc(O)cc1)C(=O)O` (stereo unspecified) has a growth inhibition of -30.4%. Compound `CC(C)CC(NC(=O)CCl)C(=O)NCC(=O)O` (stereo unspecified) (ClAc-[ξL]-Gly-OH) has a growth inhibition of 9.65%. Work on `CCCCCCCCCCCCOc1ccccc1C=O` yielded a growth inhibition of -29.8%. `CCOC(=O)c1c(C)nc(C)c(C(=O)OCC)c1-c1cccc([N+](=O)[O-])c1` gave a growth inhibition of 2.35%. For `CCOc1ccc(NC(=O)C2CCC(C)(C(=O)O)C2(C)C)cc1` (stereo unspecified), the growth inhibition was 0.35%. `Nc1n[nH]c(=S)n1-c1ccc(Cl)cc1` showed a growth inhibition of -29.6%. Compound `N#C/C(=C1C=C/C(=N/O)C(Br)=C/1)c1ccccc1` has a growth inhibition of 13.2%. In the case of `COc1cc(/C=N\NC(=O)OC(C)(C)C)cc(OC)c1OC`, the growth inhibition is reported as -17.4%. Compound `CCOC(=O)C(C#N)N=Nc1ccccc1` (stereo unspecified) has a growth inhibition of -7%. Compound `CN(C)c1ccc(C2=C([O-])C(=C3C=CC(=[N+](C)C)C=C3)C2=O)cc1` has a growth inhibition of -15.2%. Work on `CC(=O)NCc1cc(CNC(C)=O)c(C)cc1C` yielded a growth inhibition of -13.7%. In the case of `O=C(N/N=C/c1ccc2c(c1)CCC2)c1cc2ccccc2cc1O`, the growth inhibition is reported as -8.15%. For `O=C(CN1C(=O)c2ccccc2C1=O)c1ccc(Br)cc1`, the growth inhibition was 16.1%. In the case of `CN(Cc1ccccc1)Cc1ccccc1`, the growth inhibition is reported as -3.9%. Work on `COc1cc(/C=N\Nc2ccccc2[N+](=O)[O-])cc(OC)c1OC` yielded a growth inhibition of -25.4%. With `CCCCN1CCNCC1` the growth inhibition was -1.95%. For `S=C(S)N1CCC(CCCC2CCN(C(=S)S)CC2)CC1`, the growth inhibition was -22.1%. Work on `O=C(O)c1ccccc1Oc1ccccc1C(=O)O` yielded a growth inhibition of -22.9%. In the case of `CSc1sc2cc([N+](=O)[O-])ccc2[n+]1C`, the growth inhibition is reported as -7.6%. `CCn1c2[n+](c3ccccc31)CCC2` gave a growth inhibition of -35.2%. Compound `Oc1cc(Br)ccc1C=Nc1ccc(N2CCCCC2)cc1` has a growth inhibition of 10.5%. Work on `O=S(=O)(O)c1ccc(-c2ccccc2)cc1` yielded a growth inhibition of -16.1%. In the case of `O=C1NC(=O)C(c2ccccc2)(C2CCC2)N1` (stereo unspecified), the growth inhibition is reported as -33.1%. With `CCN(CC)c1ccc(N=Cc2ccccc2S(=O)(=O)O)cc1` the growth inhibition was -11.4%. Work on `N#CCC(=O)OCCCCOC(=O)CC#N` yielded a growth inhibition of -22.3%. `CCCCCCCCCCCC(O)CCCCC` (stereo unspecified) gave a growth inhibition of -48.4%. `c1cc[n+](CCNCC[n+]2ccccc2)cc1` showed a growth inhibition of -7.75%. `COC(=O)c1nc(Br)cnc1N` gave a growth inhibition of -8.4%. `O=[N+]([O-])c1ccc2nc3c4ccccc4c4ccccc4c3nc2c1` gave a growth inhibition of -1.1%. In the case of `COc1cc(-c2cc(=O)c3c(O)cc(O)cc3o2)cc(OC)c1OC`, the growth inhibition is reported as -10.7%. `Cc1cccc(-c2nc3cc(Cl)ccc3c(=O)o2)c1` showed a growth inhibition of -13.6%. Compound `CC12CC3CC(C(Cl)C(=O)O)(C1)CC(C(Cl)C(=O)O)(C3)C2` (stereo unspecified) has a growth inhibition of 14.5%. In the case of `CC12CC3(C)CC(C)(C1)CC(C(Cl)C(=O)O)(C2)C3` (stereo unspecified), the growth inhibition is reported as 22.8%. In the case of `CC(C)N(C)c1ccc(N=Nc2cc(Cl)ccc2Cl)cc1`, the growth inhibition is reported as -36.8%.
